From PubChem BioAssay
Wnt bcat act: activates Wnt/beta-catenin signaling in a reporter cell assay; activator, plate reader; activation, % at 9.35 µM; actives 1.2% (n = 300,000); AID 743398; in the data active = activation above about 30%, passing the limit was not always enough; inconclusive = no clear call, values can overlap the other calls;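 note: 0% = neutral control wells and 100% = positive control wells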
esBAF inh: blocks esBAF chromatin remodeling in mouse ES cells | Bmi1-luciferase knock-in reporter, 24 h; 100% = twice the neutral-well signal | reporter increase, % at 12.5 µM | actives 2% (n = 350,000) | AID 602393; in the data active = activation above about 40%; inconclusive = no clear call, values can overlap the other calls;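 note: 0% = median of the plate's neutral control wells and 100% = double that signal; a rise in the Bmi1 reporter signal indicates esBAF inhibition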
MITF act: increases MITF-driven TRPM1 promoter luciferase signal. SK-MEL-5 TRPM1-promoter luciferase, 24 h; % of positive control, neutral wells = 0. activation, % at 12.5 µM. actives 0.75% (n = 300,000);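 active = mean activation of at least 80% with every replicate also reaching 80%; inconclusive = mean reaches 80% but some replicate falls short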;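 note: 0% = neutral control wells and 100% = parthenolide positive control wells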
FXN GAA850 act: frataxin GAA850 promoter activation | HEK293 lucGAA850 FXN promoter luciferase reporter, 24 h; percent of 10 µM SAHA response | activation, % at 6 µM | actives 0.56% (n = 360,000) | AID 540364;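 active = activation above the average of all compounds screened plus 3 SD, cutoff fixed separately per campaign, cut at about 7.5% in these data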;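 note: 0% = DMSO wells and 100% = 10 µM SAHA wells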
* = called active by the depositor; ? = inconclusive; . = no result given. Most compounds without a hit are left out; they make up all but 2.8% or so of the library.

SMILES	Wnt bcat act	esBAF inh	MITF act	FXN GAA850 act
Cc1nc(NC(=O)CN2CCOCC2)sc1-c1ccccc1	14	50*	53	3
Cc1cc(NC2CCCC2)n2nc(C)c(-c3ccccc3)c2n1	6	?	100*	5
Cc1ccnc(NC(=O)c2ccc3c(c2)OCO3)c1	15	-31	74	3
CCOC(=O)c1[nH]c2ccc(F)cc2c1NC(=O)c1cc(OC)c(OC)c(OC)c1	.	5	5	-2
Cc1sc(NC(=O)c2ccco2)nc1-c1ccccc1	.	.	96*	5
COCCn1c(C)cc(C(=O)CSc2ccc3ccccc3n2)c1C	.	8	87*	0
CN1c2ccc(-c3ccccc3F)cc2[C@@H]2[C@@H](CCN2S(=O)(=O)c2ccccc2)[C@@H]1CO	.	-1	.	.
Cc1noc(C)c1S(=O)(=O)Nc1ccc2c(c1)CC(=O)N([C@@H](C)CO)C[C@@H](C)[C@H](CN(C)CC1CC1)O2	.	-1	.	.
CCn1c(=O)c(C(=O)NCc2ccc(Cl)cc2)c(O)c2ccccc21	43*	12	.	0
COc1cccc2sc(Nc3nnc(-c4ccc(F)cc4)o3)nc12	-7	23	-14	0
Clc1ccsc1-c1ccc2ccccc2n1	39*	49*	51	2
CN1c2ccccc2C(=O)/C(=C\Nc2ncccn2)S1(=O)=O	2	.	.	0
CC1CC(=O)Nc2ccccc2N1C(=O)Nc1ccc(F)cc1 (centres undefined)	39*	.	.	-2
CO[C@@H]1CN(C)C(=O)c2ccc(NC(=O)C3CC3)cc2OC[C@H](C)N(C(=O)Cc2ccccn2)C[C@@H]1C	.	3	.	.
CSc1nnc(NC(=O)c2ccc3c(c2)OCO3)s1	11	-74	-38	1
C[C@H]1CCCCO[C@@H](CN(C)C(=O)Nc2ccc3c(c2)OCO3)[C@@H](C)CN([C@@H](C)CO)C(=O)c2cc(NC(=O)Nc3ccc(C(F)(F)F)cc3)ccc2O1	.	13	.	.
COc1ccc(-c2c(C)c3ccc(OCC(C)=O)cc3oc2=O)cc1	27	68*	.	.
Nc1ccc(N=Nc2ccccc2O)c(N)c1	49*	.	.	2
O=C(CCN1C(=O)c2ccccc2C1=O)Oc1ccc2ccccc2c1	0	-1	7	3
Nc1nc(Nc2ccc(Cl)cc2Cl)nc(C(F)(F)F)n1	.	64*	69	7
COCC(=O)N(C)C[C@H]1Oc2ncc(C#CCC3CCCC3)cc2C(=O)N([C@@H](C)CO)C[C@H]1C	.	5	.	.
CCC(=O)Nc1ccc2c(c1)OC[C@H](C)N(C(=O)NC(C)C)C[C@H](C)[C@H](OC)CN(C)C2=O	.	-4	.	.
O=C(C[C@@H]1CC[C@H](NC(=O)CN2CCOCC2)[C@H](CO)O1)NC1CCCCC1	.	-3	.	.
N#C[C@H]1N[C@H](CO)[C@@H]1c1ccc(-c2ccccc2F)cc1	.	12	.	.
Nc1cc(-c2ccc(Cl)cc2)nn1-c1ccccc1	49*	58*	119*	5
SMILES	Wnt bcat act	esBAF inh	MITF act	FXN GAA850 act
CC=Cc1ccc2n(c1=O)C[C@@H]1[C@@H](CO)[C@H](C(=O)NCC3CC3)N(Cc3nccs3)[C@H]21 (mixture of isomers)	.	-8	.	.
O=C(Nc1sc2c(c1C(=O)O)CCCC2)c1ccc(Cl)cc1	0	?	15	-4
CCOC(=O)NC(=O)/C(C#N)=C\Nc1sccc1C(=O)OC	-1	.	-2	-1
COc1c(OC(C)=O)ccc(/C=C/c2ccc3cccc(OC)c3n2)c1[N+](=O)[O-]	32*	.	17	5
O=C(c1ccccc1-c1nc(-c2ccccc2)no1)N1CCCC1	11	57*	2	3
Cn1cnc(S(=O)(=O)N[C@@H]2C=C[C@H](CC(=O)Nc3ccccc3)O[C@@H]2CO)c1	.	-5	.	.
S=C(NCc1ccccn1)Nc1ccc(Cl)cc1Cl	.	49*	28	0
C[C@@H]1CN([C@H](C)CO)C(=O)c2cccc(NC(=O)Nc3ccccc3)c2O[C@@H]1CN(C)C(=O)Nc1ccc2c(c1)OCO2	.	10	.	.
O=C(Cc1ccccc1)Nc1nnc(-c2ccco2)s1	.	48*	60	4
Cn1c(/C(C#N)=C(\O)c2ccc(Br)s2)nc2ccccc21	20	47*	24	4
O=C(COc1ccccc1[N+](=O)[O-])N1CCCc2ccccc21	4	10	-5	0
O=[N+]([O-])c1ccc(/C=N/N2CCCCC2)cc1	18	77*	106*	5
COc1cccc(/C=N/NC(=O)c2cnn(-c3ccccc3)c2N)c1	8	60*	50	5
CC(=O)NCCN=C(C)c1sc2ccccc2c1O	.	41*	22	6
COc1cccc(NC(=O)C(=S)NC2CCCCC2)c1	11	-4	84*	3
C[C@@H]1CN([C@H](C)CO)C(=O)c2cccc(NC(=O)CCCCCC(=O)Nc3ccccc3N)c2O[C@H]1CN(C)Cc1ccc(-c2ccccc2)cc1	.	7	.	.
C[C@@H]1CN([C@@H](C)CO)C(=O)Cc2cc(NS(=O)(=O)c3cn(C)cn3)ccc2O[C@H]1CN(C)S(=O)(=O)c1ccccc1	.	-2	.	.
Cc1ccc(C(=O)NCC(=O)NCCCc2ccccc2)s1	-1	-1	-5	1
O=C(N/N=C\c1ccccn1)c1ccccc1O	36*	.	10	6
COc1cc(/C=C/C(=O)NC(=O)c2ccccc2O)ccc1O	19	?	84*	2
CSc1cccc(-n2cc(-c3ccc4c(c3)OCO4)[nH]c2=O)c1	.	45*	10	-3
CC(C)NC(=O)c1cc2ccccc2o1	-2	1	.	-2
CN(C)S(=O)(=O)c1cccc(NC(=O)c2cc3ccccc3o2)c1	.	50*	.	7
CN(C)S(=O)(=O)c1cccc(-c2csc(N/N=C/c3ccco3)n2)c1	4	28	29	2
CCCCCCOC(=O)c1ccc(OC(=O)c2cccnc2)cc1	.	52*	64	-1
Cc1ccc(-c2cnn(-c3cccc([N+](=O)[O-])c3)c2N)cc1	.	83*	64	7
CNC[C@@H]1OCCCC[C@@H](C)Oc2ccc(NS(=O)(=O)c3cn(C)cn3)cc2C(=O)N([C@H](C)CO)C[C@@H]1C	.	-4	.	.
C[C@@H]1CN([C@H](C)CO)C(=O)Cc2cc(NC(=O)NC3CCCCC3)ccc2O[C@@H]1CN(C)S(C)(=O)=O	.	0	.	.
CCCNC(=O)Nc1ccc2c(c1)C(=O)N(C)C[C@H](OC)[C@@H](C)CN(Cc1ccc(-c3ccccn3)cc1)[C@H](C)CO2	.	42*	.	.
Clc1ccccc1-c1ncc(-c2ccccc2)o1	57*	14	28	3
